Consider 40 compounds from PubChem BioAssay (EPA / NIEHS).

Activity calls are given as the source filed them. How the source made its calls: active means hit-call score of the fitted dose curve at least 0.9, where 1 is the maximum; inactive means score below 0.9.

The experiment in a line: ATG_ISRE_CIS: Attagene CIS-FACTORIAL HepG2 Assay for human Interferon Regulatory Factor 1 (IRF1) binding to an Interferon-Stimulated Response Element (ISRE) (AID 2282948). The conditions noted are these: HepG2 ISRE cis-reporter (Attagene), mRNA transcription readout; actives raise or lower the signal. As for the experimental part: ATG_CIS is a cell-based, multiplexed-readout assay that uses HepG2, a human liver cell line, with measurements taken at 24 hours after chemical dosing in a 24-well plate.ATG_ISRE_CIS is one of 52 assay component(s) measured or calculated from the ATG_CIS assay. It is designed to make measurements of mRNA induction, a form of inducible reporter, as detected with fluorescence intensity signals by Reverse transcription polymerase chain reaction (RT-PCR) and Capillary electrophoresis technology.Data from the assay component ATG_ISRE_CIS was analyzed into 1 assay endpoint. This assay endpoint, ATG_ISRE_CIS, was analyzed with bidirectional fitting relative to DMSO as the negative control and baseline of activity. Using a type of inducible reporter, measures of mRNA for gain or loss-of-signal activity can be used to understand the reporter gene at the transcription factor-level as they relate to the gene IRF1. Furthermore, this assay endpoint can be referred to as a primary readout, because this assay has produced multiple assay endpoints where this one serves a reporter gene function. To generalize the intended target to other relatable targets, this assay endpoint is annotated to the dna binding intended target family, where the subfamily is interferon regulatory factors.
Human liver HepG2 cells are transiently transfected with multiple reporter transcription units (MRTUs) in 6-well plates using FuGene 6 reagent (Roche; 3 ml FuGene/1 mg DNA). The MRTU constructs are regulated by a cis-regulating element (promoter). […] A major difference between the CIS and TRANS system is that in CIS activities of endogenous TFs are measured, whereas the TRANS assay evaluates changes in activities of exogenous, chimeric NR-Gal4 proteins. […] At the end of 24 hour incubation, total RNA was isolated using TriZol reagent (Invitrogen). The isolated RNA is then reverse-transcribed using oligo(dT) primer and Mo-MLV reverse transcriptase (Invitrogen) with DNAse I (Ambion) treatment for 30 min. The one-tenth of the produced cDNA was amplified by PCR using Taq DNA polymerase (Invitrogen) and two reporter sequence-specific primers. The PCR products were fluorescently labeled by primer extension with 6-arboxyfluorescein (6-FAM) 5'-labeled reporter sequence-specific primer (2 min at 95 C, 20 s at 68 C and 10 min at 72 C) and these products were digested with 5U of HpaI (New England Biolabs) for 2h at 37 C. The fragments were purified using Qiaquick PCR columns (Qiagen), analyzed on an ABI 3130xL genetic analyzer (Applied Biosystems) with peak positions identified by using a set of X-rhodamine (ROX)-labeled MapMarker1000 molecular weight standards (BioVentures). The raw capillary electrophoresis data was processed using Attagraph software (Attagene).
`Oc1c(Cl)cc(Cl)cc1Cl`: the compound was classed as inactive.
The same measure, in the same setting: the result for `COc1ccc([N+](=O)[O-])cc1O` reads “inactive”; that for `O=S(=O)(c1ccc(Cl)cc1)c1cc(Cl)c(Cl)cc1Cl`, “inactive”; that for `CC(C)O.CC(C)O.OCCN(CCO)CCO.OCCN(CCO)CCO.[Ti]`, “inactive”.
On the same count and under the same terms, the result for `Cl[C@H]1OCCO[C@@H]1Cl` reads “inactive”; that for `C=CC(=O)[O][Sn]([CH2]CCC)([CH2]CCC)[CH2]CCC`, “inactive”; that for `c1ccc2sc(SNC3CCCCC3)nc2c1`, “inactive”.
Still for that read-out and setting: under `OC(Cc1ccccc1Cl)(Cn1cncn1)C1(Cl)CC1` (stereo not given) stands “inactive”.
For the compound `Nc1ncn[nH]1`, the call was inactive.
Regarding `CCCCC(CC)COC(=O)Cl` (stereo not given), the compound was classed as inactive.
Still for that read-out and setting: under `CCOC(=O)Cc1ccccc1` stands “inactive”; under `Cc1ccc(OP(=O)(Oc2ccc(C)cc2C)Oc2ccc(C)cc2C)c(C)c1`, “inactive”; under `O=C(CCl)NCO`, “inactive”.
Consider `C[C@H]1C(=O)O[C@@H]2CCN3CC=C(COC(=O)[C@](C)(O)[C@]1(C)O)[C@H]23`, for which the outcome was inactive.
The same measure, in the same setting: the result for `CCOP(=S)(OCC)O/N=C(\C#N)c1ccccc1` reads “inactive”; that for `c1ccc2c(c1)Oc1ccccc1O2`, “inactive”.
Still for that read-out and setting: the result for `COCCl` reads “inactive”.
`O=C/C(Cl)=C(/Cl)C(=O)O`: the AC50 was 100 µM (active).
As for `c1ccc(-c2cccc(-c3ccccc3)c2)cc1`, the result was inactive.
Same read-out and setting: the result for `O=NN1CCCCCC1` reads “inactive”.
The same measure, in the same setting: under `CCOC(=O)C(SP(=S)(OC)OC)c1ccccc1` (stereo not given) stands “inactive”.
On the same count and under the same terms, the result for `CCOP(=S)(OCC)SCSc1cc(Cl)ccc1Cl` reads “inactive”.
In the case of `Cc1cc(C(C)(C)c2ccc(O)c(C)c2)ccc1O`, the AC50 was 50 µM (active).
For `CCOC(=O)c1ccccc1S(=O)(=O)NC(=O)Nc1nc(Cl)cc(OC)n1`, the compound was classed as inactive.
Consider `O=C(NC(=O)c1c(F)cccc1F)Nc1cc(Cl)c(Oc2ncc(C(F)(F)F)cc2Cl)c(Cl)c1`, for which the outcome was inactive.
Still for that read-out and setting: under `CC[N+](CC)(CC)CC` stands “inactive”; under `O=c1nc(O)n(Cl)c(=O)n1Cl`, “inactive”.
Still for that read-out and setting: under `CCOP(=O)(OCC)OC(=CCl)c1ccc(Cl)cc1Cl` stands “inactive”; under `CC1(C)COP(Oc2ccccc2)OC1`, “inactive”; under `CC(C)[C@@H](Nc1ccc(C(F)(F)F)cc1Cl)C(=O)OC(C#N)c1cccc(Oc2ccccc2)c1` (stereo not given in full), “inactive”.
For `CCOC(=O)CCN(SN(C)C(=O)Oc1cccc2c1OC(C)(C)C2)C(C)C`, the result was inactive.
Still for that read-out and setting: under `CCCCCCCCCCCCc1cccc(S(=O)(=O)O)c1` stands “inactive”; under `c1cc[c]([Sb]([c]2ccccc2)[c]2ccccc2)cc1`, “inactive”.
On the same count and under the same terms, under `Cc1ccc2nc3sc(=O)sc3nc2c1` stands “inactive”.
`COCC(=O)N(c1c(C)cccc1C)[C@H](C)C(=O)OC`: the outcome was inactive.
Same read-out and setting: under `Oc1cc(Cl)c(Cl)cc1Cl` stands “inactive”; under `ClCCCCl`, “inactive”.
Still for that read-out and setting: the result for `NNCCO` reads “inactive”.
Same read-out and setting: the result for `O=S1OC[C@@H]2[C@H](CO1)[C@]1(Cl)C(Cl)=C(Cl)[C@@]2(Cl)C1(Cl)Cl` (stereo not given in full) reads “inactive”; that for `CCCCOC(=O)COC(=O)c1ccccc1C(=O)OCCCC`, “inactive”.

The AC50 is the concentration giving half of the maximal activity seen.
